Screening results (PubChem BioAssay)
VP16 counter – inhibits Gal4-VP16 luciferase reporter, ROR gamma counter-screen; hit rate 3.5% among 310,000; Drosophila S2 Gal4-VP16 UAS-luciferase, luminescence, 20 h; Potency, µM (highest dose often 53.6 µM), inactives show at the highest dose activity, negative = inhibition, most hits filed as inhibitors; AID 2546;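 note: Gal4-VP16 expression switched on by copper sulfate through the metallothionein promoter; nearly all actives have a fitted effect of over 50% in size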
B2AR arrestin – agonists driving beta-arrestin recruitment to human beta2-adrenergic receptor; beta-arrestin recruitment to beta2AR, cell-based reporter; Potency, µM (series often up to 46.1 µM), for the others: at the top dose activation, most hits filed as activators; P07550; AID 492947; hit rate 0.02% among 330,000;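 note: 0% = DMSO controls and full agonism = EC100 isoproterenol or metaproterenol; nearly all actives have a fitted effect of over 65% in size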
NPSR antag – neuropeptide S receptor (human) antagonism, cAMP; Q6W5P4; CHO-NPSR cells, cAMP TR-FRET, antagonist mode; Potency, µM (series often up to 38.3 µM), inactives show at the highest dose activity change, negative = inhibition, usual class: inhibitors; hit rate 1% among 220,000; AID 1461; note: nearly all actives have a fitted effect of over 50% in size
RORgamma inh – inhibitors of mouse ROR gamma transcriptional activity; Potency, µM (highest dose often 53.6 µM), inactives show at the highest dose activity change, negative = inhibition, actives largely listed as inhibitors; Drosophila S2 Gal4-RORgamma UAS-luciferase reporter, 20 h; hit rate 5.4% among 310,000; P51450; note: nearly all actives have a fitted effect of over 60% in size
Target sequence (P51450 whole entry, looked up, the tested form may be a part): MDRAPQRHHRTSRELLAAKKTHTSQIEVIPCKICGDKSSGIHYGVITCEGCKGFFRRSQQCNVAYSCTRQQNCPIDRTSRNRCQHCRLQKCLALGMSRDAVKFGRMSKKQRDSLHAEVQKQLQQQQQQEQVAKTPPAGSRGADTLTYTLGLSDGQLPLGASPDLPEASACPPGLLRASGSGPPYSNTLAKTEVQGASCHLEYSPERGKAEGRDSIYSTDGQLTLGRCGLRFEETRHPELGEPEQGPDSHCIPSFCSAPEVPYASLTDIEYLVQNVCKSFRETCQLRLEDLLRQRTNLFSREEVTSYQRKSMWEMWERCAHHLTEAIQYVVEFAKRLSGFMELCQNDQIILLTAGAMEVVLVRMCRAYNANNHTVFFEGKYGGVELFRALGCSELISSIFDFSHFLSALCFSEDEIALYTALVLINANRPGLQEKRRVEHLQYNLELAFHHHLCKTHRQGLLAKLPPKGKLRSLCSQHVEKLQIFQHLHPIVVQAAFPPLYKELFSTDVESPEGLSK
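Read-out: Photinus luciferase luminescence; inhibitors lower reporter signal. Insect Schneider cells with Gal4-ROR gamma fusion under metallothionein promoter, UAS reporter; 700 uM final copper sulfate induction, 20 hr, ambient temperature.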
* hit, by the source's call; [ ] = remark or other dose. Sampled rows, rich in hits. Any-hit rate of the full collection: about 5.7%. Calls come from the whole dose curve; as a rule, active = well fitted curve in the direction sought with a large enough effect; inconclusive = small, poorly fitted or top-dose-only effect, or another doubt; inactive = no such curve, though single readings can be large; an effect the other way counts as inactive or inconclusive. Unless noted, % is set by controls: 0 for no effect and ±100 for the full control effect; potency is the fitted concentration of half-maximal effect.

For COc1cc(NCCCCCCCN)c2ncccc2c1 the results were VP16 counter inconclusive, B2AR arrestin 0.0%, NPSR antag 17.9%[46.1 µM] and RORgamma inh 1.58µM*.
CC(C)Oc1ccc(CCNC(=O)CC2C(=O)NCCN2C)cc1 (stereo not drawn) was read as VP16 counter 14.6%, B2AR arrestin -0.2%, NPSR antag 11.2% and RORgamma inh 1.3%.
Screening O=S(=O)(CCc1ccccc1)c1nnnn1-c1ccccc1 returned VP16 counter -4.3% and RORgamma inh -1.0%.
Cc1ccc(S(=O)(=O)N2CCC(C(=O)O)CC2)cc1 was read as VP16 counter 2.0%, B2AR arrestin 2.2%, NPSR antag -11.3% and RORgamma inh -19.8%.
`CN(CC(=O)NCc1ccco1)CC(=O)Nc1cc(S(C)(=O)=O)ccc1Cl` gave B2AR arrestin 0.2%.
For CCCOc1ccc(CNC(=S)Nc2ccccc2)cc1Cl the results were VP16 counter 7.08µM*, B2AR arrestin -0.8% and RORgamma inh 5.01µM*.
For CC1CCc2nc(NC(=O)c3ccco3)sc2C1 (stereo not drawn) the results were VP16 counter 3.98µM*, B2AR arrestin 0.2%, NPSR antag -8.1%[46.1 µM] and RORgamma inh 2.51µM*.
Cc1ccc(NC(=S)NC(=O)c2ccc(F)cc2)cc1S(=O)(=O)Nc1ccccc1Cl was read as VP16 counter 6.31µM*, B2AR arrestin 1.0%, NPSR antag -36.9% and RORgamma inh 4.47µM*.
`NNC(=S)Nc1c(F)cc(F)cc1Br` gave VP16 counter inconclusive, B2AR arrestin -0.3%, NPSR antag -14.8% and RORgamma inh 3.98µM*.
`CC(C)=NNc1nc(-c2ccccc2)c(C)s1` gave VP16 counter -25.8%, B2AR arrestin 0.5%, NPSR antag 3.1% and RORgamma inh 11.2µM*.
Screening N#C/C(=N\Nc1cc(Cl)cc(Cl)c1)c1nnc2n1CCCCC2 returned VP16 counter 6.31µM*, B2AR arrestin 4.5%, NPSR antag -40.9% and RORgamma inh 6.31µM*.
Screening CC1(C)Cc2c(sc3ncnc(NNC(=S)NCc4ccccc4)c23)CO1 returned VP16 counter 3.16µM*, B2AR arrestin 0.3%, NPSR antag -29.6% and RORgamma inh 2.24µM*.
`CC(NC(=S)NC1CCCCC1)c1ccc(C(C)(C)C)cc1` (stereo not drawn) gave VP16 counter 2µM*, B2AR arrestin 0.0% and RORgamma inh 1.58µM*.
Screening CC(CCC(=O)O)C1CCC2C3C(O)CC4CC(O)CCC4(C)C3CC(O)C12C (stereo not drawn) returned VP16 counter 1.3%, B2AR arrestin 0.3% and RORgamma inh 19.3%.
Screening CCCn1c(C(C)NC(C)=O)nc2ccccc21 (stereo not drawn) returned VP16 counter -12.5%, B2AR arrestin 0.4%, NPSR antag 2.3%[46.1 µM] and RORgamma inh -13.4%.
Screening NC(=O)c1ccc(-c2ncc(-c3ccccc3)o2)cc1 returned VP16 counter 11.2µM*, B2AR arrestin 2.5%, NPSR antag -6.6%[46.1 µM] and RORgamma inh 1.78µM*.
O=C1CCCN1CCC1CCN(C2CC(=O)N(Cc3ccc(N4CCCC4=O)cc3)C2=O)CC1 (stereo not drawn) was read as VP16 counter inconclusive, B2AR arrestin -0.5%, NPSR antag 0.7%[46.1 µM] and RORgamma inh 7.08µM*.
For Cc1ccc(C(O)c2nc3ccccc3n2C(C)C)cc1 (stereo not drawn) the results were VP16 counter -8.7%, B2AR arrestin -0.3%, NPSR antag -16.5%[46.1 µM] and RORgamma inh inconclusive.
O=C(C1CCN(c2ncnc3c2sc2cccc(F)c23)CC1)N1CCOCC1 was read as VP16 counter -26.8%, B2AR arrestin -0.3%, NPSR antag -1.8%[46.1 µM] and RORgamma inh -5.9%.
CC1CCN(Cc2c(C(=O)N/N=C/c3cc(Cl)ccc3O)nnn2-c2nonc2N)CC1 was read as VP16 counter 4.47µM*, B2AR arrestin -1.3% and RORgamma inh 3.55µM*.
COc1ccccc1C(=O)NCCC(=O)NNC(=O)Cn1ccc(C(F)(F)F)n1 was read as B2AR arrestin -0.5%.
Screening CN1C(=O)/C(=C\C(=O)c2cccs2)c2ccccc21 returned VP16 counter 12.6µM*, B2AR arrestin -0.3%, NPSR antag -28.5% and RORgamma inh 5.62µM*.
Screening COC(=O)CN=C1OC(=O)N2C(=O)C3=C4C(C[C@H]5C(=O)N(c6ccccc6)C(=O)[C@H]5[C@H]4[C@@]12Cc1ccccc1)[C@H]1C(=O)N(c2ccccc2)C(=O)[C@H]1[C@H]3C (stereo partly drawn) returned VP16 counter -6.2% and RORgamma inh 1.7%.
